Measured values reported in the supplement of paper PMC12282887.
± gives the standard deviation of the averaged measurements.

Test system: E. coli BW25113 marRABp lux reporter
Experiment: promoter activity interaction Z-score (Lux/OD deviation from empty-vector control); higher = stronger promoter induction by the compound
Protocol: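 E. coli BW25113 (wild type or ΔmarA/ΔsoxS/Δrob) carrying pTU175 luxCDABE promoter reporters was grown in LB in 384-well plates at 37°C with each of 94 compounds at 4 two-fold concentrations, in biological duplicates. Luminescence and OD600 were read every 30 min for 12 h and integrated as AUC over 8 h (0-8 h WT, 1-9 h mutants). Lux AUC was divided by OD AUC; the interaction score is the residual of a Huber robust fit of each promoter against the empty-vector control, then Z-transformed per promoter.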

For `CO/N=C(\C(=O)N[C@@H]1C(=O)N2C(C(=O)O)=C(COC(C)=O)CS[C@H]12)c1csc(N)n1` [Cefotaxime], the “promoter activity interaction Z-score” value (0.0012 µg/ml, genetic background: wild type) was -0.109 ± 0.032, the “promoter activity interaction Z-score” value (0.0012 µg/ml, genetic background: ΔmarA) was -0.16 ± 0.041 and the “promoter activity interaction Z-score” value (0.0012 µg/ml, genetic background: Δrob) was -0.227 ± 0.0043. The “promoter activity interaction Z-score” value (0.0012 µg/ml, genetic background: ΔsoxS) was -0.0693 ± 0.13, the “promoter activity interaction Z-score” value (0.0024 µg/ml, genetic background: wild type) was 0.0203 ± 0.031 and the “promoter activity interaction Z-score” value (0.0024 µg/ml, genetic background: ΔmarA) was -0.118 ± 0.093. For the same molecule, the “promoter activity interaction Z-score” value (0.0024 µg/ml, genetic background: Δrob) was 0.021 ± 0.12, the “promoter activity interaction Z-score” value (0.0024 µg/ml, genetic background: ΔsoxS) was -0.0591 ± 0.15 and the “promoter activity interaction Z-score” value (0.0048 µg/ml, genetic background: wild type) was -0.2 ± 0.023. The “promoter activity interaction Z-score” value (0.0048 µg/ml, genetic background: ΔmarA) was -0.394 ± 0.27, the “promoter activity interaction Z-score” value (0.0048 µg/ml, genetic background: Δrob) was -0.171 ± 0.25 and the “promoter activity interaction Z-score” value (0.0048 µg/ml, genetic background: ΔsoxS) was -0.214 ± 0.072. For the same molecule, the “promoter activity interaction Z-score” value (0.01 µg/ml, genetic background: wild type) was 0.0434 ± 0.19, the “promoter activity interaction Z-score” value (0.01 µg/ml, genetic background: ΔmarA) was -0.126 ± 0.0051 and the “promoter activity interaction Z-score” value (0.01 µg/ml, genetic background: Δrob) was 0.448 ± 0.33. For the same molecule, the “promoter activity interaction Z-score” value (0.01 µg/ml, genetic background: ΔsoxS) was 0.448 ± 0.066.
`CC[C@H]1OC(=O)[C@H](C)[C@@H](O[C@H]2C[C@@](C)(OC)[C@@H](O)[C@H](C)O2)[C@H](C)[C@@H](O[C@@H]2O[C@H](C)C[C@H](N(C)C)[C@H]2O)[C@](C)(O)C[C@@H](C)CN(C)[C@H](C)[C@@H](O)[C@]1(C)O` [Azithromycin] was tested, and the “promoter activity interaction Z-score” value (0.28 µg/ml, genetic background: wild type) was 0.645 ± 0.36, the “promoter activity interaction Z-score” value (0.28 µg/ml, genetic background: ΔmarA) was 0.703 ± 1.2 and the “promoter activity interaction Z-score” value (0.28 µg/ml, genetic background: Δrob) was 0.528 ± 0.82. For the same molecule, the “promoter activity interaction Z-score” value (0.28 µg/ml, genetic background: ΔsoxS) was 0.0278 ± 0.18, the “promoter activity interaction Z-score” value (0.56 µg/ml, genetic background: wild type) was 1.8 ± 0.42 and the “promoter activity interaction Z-score” value (0.56 µg/ml, genetic background: ΔmarA) was 1.75 ± 0.93. The “promoter activity interaction Z-score” value (0.56 µg/ml, genetic background: Δrob) was 1.66 ± 0.88, the “promoter activity interaction Z-score” value (0.56 µg/ml, genetic background: ΔsoxS) was 3.09 ± 1.8 and the “promoter activity interaction Z-score” value (1.1 µg/ml, genetic background: wild type) was 4.3 ± 0.46. For the same molecule, the “promoter activity interaction Z-score” value (1.1 µg/ml, genetic background: ΔmarA) was 4.49 ± 2, the “promoter activity interaction Z-score” value (1.1 µg/ml, genetic background: Δrob) was 2.983 ± 0.0035 and the “promoter activity interaction Z-score” value (1.1 µg/ml, genetic background: ΔsoxS) was 4.44 ± 2.6.
For `CC(=O)C(NC(=O)C(C)C(O)C(C)NC(=O)C(NC(=O)c1nc(C(CC(N)=O)NCC(N)C(N)=O)nc(N)c1C)C(O[C@@H]1O[C@@H](CO)[C@@H](O)[C@H](O)[C@]1(C)O[C@@H]1OC(CO)[C@H](O)[C@](O)(C(N)=O)[C@H]1O)c1cnc[nH]1)C(=O)NCCC1=NC(c2nc(C(N)=O)cs2)CS1` (stereo partly drawn) [Phleomycin], the “promoter activity interaction Z-score” value (0.62 µg/ml, genetic background: wild type) was 1.05 ± 0.22, the “promoter activity interaction Z-score” value (0.62 µg/ml, genetic background: ΔmarA) was 2.57 and the “promoter activity interaction Z-score” value (0.62 µg/ml, genetic background: Δrob) was 1.98. For the same molecule, the “promoter activity interaction Z-score” value (0.62 µg/ml, genetic background: ΔsoxS) was 1.57 and the “promoter activity interaction Z-score” value (1.2 µg/ml, genetic background: wild type) was 2.71 ± 0.25.
